Experiments:
Assay in all cases: PBM binding z-score (relative to random genomic background probes); higher = stronger binding; sequences stand for … in GC…GCGATTGACAGCGTAGAATGAAGG
[1] = system: RARb homodimer (NR concentration 270 nM)
Outline: (§1)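 On custom Agilent 4×180K arrays, double-stranded probes with 34-nt variable regions carried direct-repeat seeds, single-nucleotide variants, half-site ablations or random human genomic background. Ligand-free nuclear receptor dimers were applied for 1 h, and binding was read with antibodies against each partner (one per run). Binding z-scores come from regression-normalized fluorescence, with the random background probes as reference.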

[2] = system: RARg:RXRa (NR concentration 270 nM, RXRa partner concentration 90 nM)
Outline: as §1

[3] = system: RARg homodimer (NR concentration 270 nM)
Outline: as §1

[4] = system: RXRa DBDmut IVT, anti-RXR (DBD mutation: RXRa K156A/R161A, NR concentration 90 nM)
Outline: as §1

[5] = system: RXRa homodimer (NR concentration 180 nM)
Outline: as §1

[6] = system: THRa:RXRa (NR concentration 90 nM, RXRa partner concentration 90 nM)
Outline: as §1

[7] = system: THRa homodimer (NR concentration 90 nM)
Outline: as §1

[8] = system: VDR homodimer (NR concentration 270 nM)
Outline: as §1

Sequence | PBM binding z-score [1] | PBM binding z-score [2] | PBM binding z-score [3] | PBM binding z-score [4] | PBM binding z-score [5] | PBM binding z-score [6] | PBM binding z-score [7] | PBM binding z-score [8]
CGAACTAGGTCAAGGACAGTCAATCTCCGCACGC | 3.32 | 3.79 | 4.63 | 1.46 | 2.57 | 3.19 | 1.96 | 0.563
AGAATGAGGTTGCCAAAGATCAGGGAAACGCTTG | -0.195 | 0.266 | 0.336 | 0.261 | 0.9 | 0.855 | -0.384 | -0.0161
TCTTGTAGATCAGCAGGTTAAAAAAGCTGGCCAA | 0.0977 | -0.388 | -0.402 | 0.516 | 0.184 | 0.165 | -0.53 | -0.268
TCTAATAGTTGATTAGGGCAACCGAAACAGCGGA | 0.599 | 0.338 | 0.66 | 0.755 | 0.708 | 0.551 | -0.0484 | -0.0344
CGTCAAAGTTCATCTAAGGTAACGTAAAGCACGC | 4.35 | 5.77 | 6.43 | 5.14 | 4.66 | 5.26 | 2.52 | 5.45
ATCTATAGGTAAAGATAGTTCAGTGAATGCAAAT | 1.07 | 0.887 | 0.972 | 0.0561 | 0.775 | 0.89 | 0.0462 | 0.507
CTCGAAAGATCGTGCTCAGGTGAGTATACCAAAC | -0.0864 | -0.0578 | -0.229 | -0.0478 | -0.33 | 1.28 | 0.584 | -0.082
GCTACAGGGTCAAGGCCAGAGTACGCGTATTGAT | 3.58 | 5.38 | 5.17 | 3 | 5.92 | 3.42 | 1.38 | 2.4
GCTTGTAGATCAAGGTTTAGAAAGACTAAGCTAA | -0.764 | -0.251 | -0.299 | -0.0471 | -0.469 | -0.36 | -0.736 | -0.186
AATACAGGGTCACTAGGCCATAGTAGGTACGAAT | 3.38 | 5.37 | 4.61 | 2.58 | 5.6 | 3.55 | 1.24 | 2.98
AGAATGAGGTTAAGATCAGGTAAACAGAATACAT | 0.989 | 2.66 | 1.76 | 1.17 | 2.81 | 3.55 | 1.36 | 0.461
GCATATAGGTAATACAAGGTGAAAGTGCGATTGT | 0.903 | 0.659 | 0.584 | 0.39 | 0.992 | 4.13 | 1.19 | 0.133
TTACCAAGGTGAGCTGAGGTCGTCGATCCAACTC | 1.49 | 1.37 | 1.36 | -0.22 | 1.75 | 4.74 | 2.4 | 1.02
CGTCCAAGGTCATAGGAGGTCAGTAAAGACAGAT | 5.26 | 6.85 | 7.38 | 4.16 | 6.73 | 5.25 | 3.1 | 4.5
CCGACTGGGGCAGAAAGGTTACCATGCCATCCGG | 2.33 | 1.54 | 1.08 | -1.07 | 1.72 | 1.05 | -0.541 | -0.201
CGAACTAGGGCAAGGACAGTGAATCTCCGCACGC | 0.945 | 0.544 | 1.17 | 0.123 | 0.145 | 1.09 | 0.786 | 0.0219
TCATATAGGTAATACAGGTGAAAATCGGCATCTA | 0.328 | 0.729 | 0.82 | 1.8 | 1.72 | 0.836 | 0.391 | 0.435

Sequence | PBM binding z-score [1] | PBM binding z-score [2] | PBM binding z-score [3] | PBM binding z-score [4] | PBM binding z-score [5] | PBM binding z-score [6] | PBM binding z-score [7] | PBM binding z-score [8]
GCTGCTAGGTCAACTGATGGTCAGGTAAAGCTCG | 3.83 | 5.13 | 5.23 | 1.6 | 3 | 3.27 | 1.76 | 0.0826
TCGTGTAGATCAATAGAGGTTAAGAAAGTGCGCT | 1.47 | 0.551 | 0.428 | 0.621 | 1.23 | 2.09 | -0.291 | 0.428
AGAACAAGGGCAATGAGTTGATAGCACGGGTGGC | 0.907 | 1.1 | 1.4 | 1.14 | 0.654 | 0.418 | -0.2 | 2.73
GTAACGAGGGCAAAGTTGATAGCATCTGTCGACG | 1.38 | 1.97 | 1.78 | 2.73 | 2.08 | 1.41 | -0.0253 | 1.7
AGAACGAGGGCAATGACTTGATAGCACGGGTGGC | 1.08 | 1.18 | 1.67 | 1.64 | 1.08 | 0.826 | 0.042 | 0.435
GCATATAGTTAATACAAGGTGAAAGTCCGATTGT | 0.847 | 0.222 | 0.365 | 0.966 | 0.312 | 2.89 | 1.18 | -0.0676
ATCTCTAGGTAAGACTCAGTTGAGTGAAGAACGC | -0.154 | 0.15 | 0.0573 | 0.17 | -0.0983 | 0.492 | 0.309 | 0.119
GTACCAAGGTGAATAGGTCTTTGATGAGTAGGCG | 1.13 | 1.15 | 0.913 | 0.00774 | 0.832 | 1.3 | 0.641 | 0.178
TCTGCTAGGTCAACGACGGTCAGCTAATCTGCTA | 3.74 | 4.42 | 5.58 | 1.13 | 2.74 | 3.48 | 0.555 | -0.198
CACCCTAGGTCAGGGCCAGTATAGGAGGAACGTT | 2.67 | 3.33 | 3.69 | -0.329 | 1.99 | 2.23 | 0.911 | -0.219
CGTCCAAGGTCATCAGGTCAGTGAAAGCGACGTG | 5.08 | 6.56 | 6.99 | 4.23 | 6.63 | 4.34 | 3.86 | 3.8
CGTCCAAGGTCAGAGACGTCAGTGAATGCCGAGT | 3.39 | 4.24 | 4.6 | 2.62 | 3.33 | 3.24 | 1.49 | 1.24
TTACCAAGGTGAAAGGTCGTTGTTGCACGCCTTG | 2.51 | 3.79 | 1.79 | 0.868 | 5.4 | 3.45 | 1.38 | 1.08
TAGCCTAGGTCATGCGGGCCGGTATAGTGTCGGC | 2.61 | 3.71 | 4.32 | 0.444 | 3.02 | 2.97 | 0.888 | 0.344
GCTAGCAGGCCATGTGGGTCACTCAATGACGGGC | 1.65 | 0.945 | 1.05 | -0.752 | 0.909 | 0.759 | -0.59 | 0.0438
AGACCGAGGGCAATGAGTTGATAGCACGGGTGGC | 0.894 | 0.934 | 1.36 | 1.31 | 0.545 | 0.481 | -0.368 | 3.16
CGAACTAGATCAAGGACAGTGAATCTCCGCACGC | 0.0367 | -0.32 | 0.287 | 0.258 | -0.168 | 1.22 | 1.24 | -0.103
